Experimental data published in PubChem BioAssay (NCI).
This is part of a sample that, as a whole, favours compounds with a hit. Of some 83,000 tested, about 20% had one in any assay.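 Method: cells in 96-well plates; compound added at one concentration; 48 h incubation; percent growth measured; values under 10 scored active.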 Active and inactive are the calls of the source.

How the values were obtained:
Assay in all cases: NCI-60 one-dose screen, 48 h (100 = growth as untreated, 0 = no growth, -100 = all killed)
Settings in all cases: 10 µM unless noted
HCT-15 colon = test system: HCT-15 colon
HT29 colon = test system: HT29 colon
SNB-75 CNS = test system: SNB-75 CNS
SNB-19 CNS = test system: SNB-19 CNS
U251 CNS = test system: U251 CNS
PC-3 prostate = test system: PC-3 prostate
SK-MEL-5 melanoma = test system: SK-MEL-5 melanoma
UACC-62 melanoma = test system: UACC-62 melanoma
SK-MEL-28 melanoma = test system: SK-MEL-28 melanoma
LOX IMVI melanoma = test system: LOX IMVI melanoma

Measured: growth

COc1cc(C2Nc3ccccc3S2)cc(CN2CCOCC2)c1O (stereo not drawn)
inactive: HCT-15 colon 52.3% | HT29 colon 93.4% | SNB-75 CNS 46% | SNB-19 CNS 75.9% | U251 CNS 86.7% | PC-3 prostate 82.1% | SK-MEL-5 melanoma 50.6% | UACC-62 melanoma 57.3% | SK-MEL-28 melanoma 68.6%

CC(C)=CCC[C@H](C)c1ccc(C)c2c1OCN(CCO)C2
inactive: HCT-15 colon 105% | HT29 colon 68.7% | SNB-75 CNS 58.7% | SNB-19 CNS 57.9% | U251 CNS 85.1% | PC-3 prostate 76.9% | SK-MEL-5 melanoma 81.2% | UACC-62 melanoma 96.1% | SK-MEL-28 melanoma 111%

O=C(CSc1ccc(Cl)cc1)Nc1ccc(-c2nc3ccccc3s2)c(Cl)c1
inactive: HCT-15 colon 39.6% | HT29 colon 57% | SNB-75 CNS 79.1% | SNB-19 CNS 62.7% | U251 CNS 52.9% | PC-3 prostate 30.9% | SK-MEL-5 melanoma 79% | UACC-62 melanoma 58.4% | SK-MEL-28 melanoma 108%

ClCc1cccc(CSc2ncnc3c2ncn3Cc2cccc(CCl)c2)c1
inactive: HCT-15 colon 20.7% | HT29 colon 13.2% | SNB-19 CNS 45.6% | PC-3 prostate 49.8% | SK-MEL-5 melanoma 20.2% | SK-MEL-28 melanoma 27.4%
active: SNB-75 CNS -13.8% | U251 CNS -69.8% | UACC-62 melanoma 6.23%

CCCc1n(Cc2ccc3ccccc3n2)cc[n+]1Cc1ccc2ccccc2n1
inactive: HCT-15 colon 95.7% | HT29 colon 16.8% | SNB-75 CNS 19.5% | SNB-19 CNS 19.1% | U251 CNS 20.6% | PC-3 prostate 24.8% | SK-MEL-28 melanoma 19.3%
active: SK-MEL-5 melanoma -49% | UACC-62 melanoma 1.66%

Fc1ccc(-c2ccnc3nc(-c4ccncc4)nn23)cc1
inactive: HCT-15 colon 103% | HT29 colon 97.3% | SNB-75 CNS 90.1% | SNB-19 CNS 112% | U251 CNS 104% | PC-3 prostate 97.2% | SK-MEL-5 melanoma 106% | UACC-62 melanoma 116% | SK-MEL-28 melanoma 111%

COCCn1c(Nc2ccc(C(=O)NO)cc2)nc2ccccc21
inactive: HCT-15 colon 74.9% | HT29 colon 44.1% | SNB-75 CNS 22.1% | SNB-19 CNS 69.6% | U251 CNS 61.4% | PC-3 prostate 69.5% | SK-MEL-5 melanoma 47.4% | UACC-62 melanoma 25.8% | SK-MEL-28 melanoma 61.3%

CN(C)c1ccc(Nc2c3ccccc3nc3ccccc23)cc1
inactive: SNB-19 CNS 28.4% | U251 CNS 23% | PC-3 prostate 33% | UACC-62 melanoma 14.3% | SK-MEL-28 melanoma 26%
active: HCT-15 colon 6.89% | HT29 colon 8.13% | SNB-75 CNS 9.38% | SK-MEL-5 melanoma 9.1%

COc1cc2c(cc1I)-c1c(cc(OC)c(OC)c1OC)CC[C@@H]2NC(C)=O
active: HCT-15 colon 9.35% | HT29 colon 4.21% | SK-MEL-5 melanoma 2.44%
inactive: SNB-75 CNS 27.7% | SNB-19 CNS 28% | U251 CNS 17.3% | PC-3 prostate 27.2% | UACC-62 melanoma 16.4% | SK-MEL-28 melanoma 41.6%

CCOC(=O)Nc1ccc2nc(-c3cscn3)[nH]c2c1
inactive: HCT-15 colon 37.8% | HT29 colon 14.8% | SNB-75 CNS 33.1% | SNB-19 CNS 63.2% | U251 CNS 35% | PC-3 prostate 82.2% | SK-MEL-5 melanoma 31.9% | LOX IMVI melanoma 46.6% | SK-MEL-28 melanoma 53.4%

N#Cc1nc(-c2ccc(Cl)cc2)cc(-c2ccc(Nc3nc(N4CCCCC4)nc(N4CCCCC4)n3)cc2)c1N
inactive: HCT-15 colon 108% | HT29 colon 113% | SNB-75 CNS 81.5% | SNB-19 CNS 104% | U251 CNS 102% | PC-3 prostate 91.6% | SK-MEL-5 melanoma 97.6% | LOX IMVI melanoma 95.8%

CCc1ccc2c(c1)N(CCO)C1=C(C(=O)OC1)C2c1cccc(Br)c1 (stereo not drawn)
inactive: HCT-15 colon 26.3% | SNB-19 CNS 37.9% | U251 CNS 24% | PC-3 prostate 30.1% | SK-MEL-5 melanoma 33.2% | LOX IMVI melanoma 42.2% | SK-MEL-28 melanoma 49%
active: HT29 colon 3.88% | SNB-75 CNS 2.55%

O=C(Nc1ccccc1Cl)Oc1ccc2ccccc2c1
inactive: HCT-15 colon 99.2% | HT29 colon 98.9% | SNB-75 CNS 83.7% | SNB-19 CNS 98.3% | U251 CNS 103% | PC-3 prostate 102% | SK-MEL-5 melanoma 110% | LOX IMVI melanoma 95.1% | SK-MEL-28 melanoma 106%

C#CC[C@@H]1C[C@]2(C)[C@H]3CC=C4[C@H]5[C@@H](C)[C@H](C)CC[C@]5(C(=O)NCCCCCCCCN)CC[C@@]4(C)[C@]3(C)CC[C@H]2C(C)(C)[C@H]1OC(C)=O
inactive: SNB-75 CNS 83.2% | SNB-19 CNS 64.8% | SK-MEL-5 melanoma 91.9% | UACC-62 melanoma 105% | SK-MEL-28 melanoma 103%
active: HCT-15 colon -62.1% | HT29 colon -65.4% | U251 CNS -90.8% | PC-3 prostate -21.7%

O=C1CC2(O)CSc3nc(=O)cc(n32)N1 (stereo not drawn)
inactive: HCT-15 colon 96.5% | HT29 colon 103% | SNB-75 CNS 98.4% | SNB-19 CNS 91.6% | U251 CNS 97.2% | PC-3 prostate 93.9% | SK-MEL-5 melanoma 99.5% | LOX IMVI melanoma 103% | SK-MEL-28 melanoma 104%

COc1ccc(-c2n[nH]nc2-c2cc(OC)c3c(c2)OCO3)cc1
active: HCT-15 colon 6.08% | HT29 colon -9.19% | U251 CNS 1.06% | PC-3 prostate -7.05% | SK-MEL-5 melanoma -1.56% | LOX IMVI melanoma -4.34%
inactive: SNB-75 CNS 25.4% | SNB-19 CNS 48.7% | SK-MEL-28 melanoma 46.3%

C=CCN(CCOC(=O)c1ccc([N+](=O)[O-])cc1)CCOC(=O)c1ccc([N+](=O)[O-])cc1
inactive: HCT-15 colon 118% | HT29 colon 111% | SNB-75 CNS 83.7% | SNB-19 CNS 108% | U251 CNS 103% | PC-3 prostate 85.4% | SK-MEL-5 melanoma 94.8% | LOX IMVI melanoma 88.8% | SK-MEL-28 melanoma 106%

C/C(=N\NC(=S)N1CCCCC1)c1ccccn1
inactive: HCT-15 colon 22.1% | SNB-75 CNS 28.8% | SNB-19 CNS 22.9% | LOX IMVI melanoma 13.4% | SK-MEL-28 melanoma 37%
active: HT29 colon 8.66% | U251 CNS 3.98% | PC-3 prostate 9.88% | SK-MEL-5 melanoma -33.2%

CCc1ccc2c(c1)N(CCO)C1=C(C(=O)OC1)C2c1cccc(Cl)c1 (stereo not drawn)
inactive: HCT-15 colon 15.9% | SNB-75 CNS 18.9% | SNB-19 CNS 36.4% | U251 CNS 18.1% | PC-3 prostate 28.8% | SK-MEL-5 melanoma 32.1% | UACC-62 melanoma 21.8% | SK-MEL-28 melanoma 50.3%
active: HT29 colon 4.49%

CCCCNCC(O)c1cc2c(Cl)cc(Cl)cc2c2cc(C(F)(F)F)ccc12 (stereo not drawn)
active: HCT-15 colon -60.4% | HT29 colon -84.4% | SNB-75 CNS -87.6% | SNB-19 CNS -71.5% | U251 CNS -95.5% | PC-3 prostate -89.6% | SK-MEL-5 melanoma -35.4% | LOX IMVI melanoma -77.8% | SK-MEL-28 melanoma -88.4%

CCCc1cc2c(cc1CN(Cc1cc3c(cc1CCC)OCO3)C(=N)OCC)OCO2
inactive: HCT-15 colon 94.8% | HT29 colon 52.4% | SNB-75 CNS 95.6% | SNB-19 CNS 94% | U251 CNS 67.3% | PC-3 prostate 59.3% | SK-MEL-5 melanoma 88.8% | LOX IMVI melanoma 83.6% | SK-MEL-28 melanoma 102%

Cc1ccc2cc3c(NC(=O)c4cccnc4)nn(C)c3nc2c1
inactive: HCT-15 colon 91.6% | HT29 colon 75.8% | SNB-75 CNS 73.8% | SNB-19 CNS 82.6% | U251 CNS 85.2% | PC-3 prostate 62.5% | SK-MEL-5 melanoma 83.1% | LOX IMVI melanoma 92.4% | SK-MEL-28 melanoma 96%

CN(C)c1ccc(N2Cc3ccccc3OC3=C2C(=O)c2c(O)ccc(O)c2C3=O)cn1
active: HCT-15 colon -64.4% | HT29 colon -50.8% | SNB-75 CNS 0.378% | SNB-19 CNS 6.23% | U251 CNS -15.7% | PC-3 prostate -4.29% | SK-MEL-5 melanoma -81.3% | LOX IMVI melanoma -68.1% | SK-MEL-28 melanoma -82.8%

COc1cc(/C=C/C(=O)c2c(C)nc3ccccc3c2C)ccc1OCCCOc1cc2c(cc1OC)C(=O)N1CCC[C@H]1C=N2
active: HCT-15 colon -25.9% | HT29 colon -71.9% | SNB-75 CNS -76.8% | SNB-19 CNS -49.8% | U251 CNS -66.4% | PC-3 prostate -15.9% | SK-MEL-5 melanoma -98.8% | LOX IMVI melanoma -99.3% | SK-MEL-28 melanoma -63.1%

O=NN(CC(=O)NNc1ccccc1)CC(=O)NNc1ccccc1
inactive: HCT-15 colon 33.7% | HT29 colon 69.2% | SNB-75 CNS 90.8% | SNB-19 CNS 96.2% | U251 CNS 78.8% | PC-3 prostate 58.8% | SK-MEL-5 melanoma 90.5% | SK-MEL-28 melanoma 95.5%
active: LOX IMVI melanoma 7.04%

C/C(=N\OC(=O)Nc1ccccc1)c1ccccc1
inactive: HCT-15 colon 96.8% | HT29 colon 105% | SNB-75 CNS 87.7% | SNB-19 CNS 103% | U251 CNS 89.7% | PC-3 prostate 99.4% | SK-MEL-5 melanoma 95.6% | LOX IMVI melanoma 110% | SK-MEL-28 melanoma 101%

COc1cc(/C=C/C(=O)c2ccc(NC(=O)CSc3nnc(-c4ccc(Cl)cc4)n3-c3ccccc3)cc2)cc(OC)c1OC
inactive: HCT-15 colon 49.8% | HT29 colon 74.8% | SNB-75 CNS 62.4% | SNB-19 CNS 76.4% | U251 CNS 69.7% | PC-3 prostate 69.7% | SK-MEL-5 melanoma 55.8% | UACC-62 melanoma 68.5% | SK-MEL-28 melanoma 97.1%

CNC(=O)c1cc(Oc2ccc(NC(=O)c3[nH]c(SC)nc3-c3ccc(F)cc3)cc2)ccn1
inactive: HCT-15 colon 72.5% | HT29 colon 12.8% | SNB-75 CNS 78.7% | SNB-19 CNS 99.3% | U251 CNS 84.6% | PC-3 prostate 33.2% | SK-MEL-5 melanoma 23.3% | SK-MEL-28 melanoma 22.3%
active: UACC-62 melanoma 5.44%

Cc1cc(Cl)c2ccc(N(C)C)cc2n1
inactive: HCT-15 colon 94.9% | HT29 colon 102% | SNB-75 CNS 82.7% | SNB-19 CNS 95% | U251 CNS 92.8% | PC-3 prostate 101% | SK-MEL-5 melanoma 102% | SK-MEL-28 melanoma 101%

COc1ccc(-c2[nH]nc(N)c2-c2cc(OC)c(OC)c(OC)c2)cc1
inactive: HCT-15 colon 10.1% | SNB-75 CNS 54.9% | SNB-19 CNS 48.8% | UACC-62 melanoma 23.8% | SK-MEL-28 melanoma 47.8%
active: HT29 colon -2.71% | U251 CNS 6% | PC-3 prostate 6.31% | SK-MEL-5 melanoma -16.5%
